In the library only some 3.3% were active in any assay of this set; here they are far more common.
HCV inhibitor = blocks hepatitis C virus | Huh7.5.1 HCVcc-Cre infection, luciferase reporter, 44 h | Potency, µM (titrated, usually from 41.8 µM), actives largely listed as inhibitors | hit rate 3.4% among 340,000; active = well fitted inhibition curve with a large enough effect; inconclusive = small, poorly fitted or top-dose-only effect, or another doubt; inactive = no such curve, though single readings can be large or run the other way
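After 44 h co-culture of compound, cells and HCVcc-Cre (~0.5 moi), substrate is added for 15 min at room temperature and luciferase measured over 15 sec. Cells were seeded at 1,000/well and pre-cultured 4 h.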
VACV mCherry inh = inhibitors of vaccinia virus infection (mCherry reporter signal) | AID 720579 | hit rate 0.63% among 310,000 | Vaccinia virus mCherry reporter infection, fluorescence | Potency, µM (titrated, usually from 36.5 µM), actives largely listed as inhibitors; calls by dose curve; tested in A549 cells; note: nearly all actives have a fitted effect of over 35% in size
Vaccinia Venus = vaccinia inhibition (Venus reporter); Vaccinia virus Venus reporter expression, fluorescence; Potency, µM (series often up to 36.5 µM), actives largely listed as inhibitors; hit rate 0.46% among 330,000; AID 720580; calls by dose curve; tested in A549 cells; note: nearly all actives have a fitted effect of over 30% in size
Hits are given with their value; 0 = inactive; ? = inconclusive; - = no result shown; [ ] = another dose, or the depositor's remark.

SMILES	HCV inhibitor	VACV mCherry inh	Vaccinia Venus
Cc1cc(NC(=O)CSCC(=O)OCC(=O)c2ccc(Br)cc2)no1	-	0	0
CCOC(=O)C1(Cc2cccc(OC)c2)CCN(Cc2ccc(OC)c(OC)c2)CC1	11µM	0	0
O=C(O)c1ccc(NC(=O)c2cc(S(=O)(=O)N3CCCCC3)c(Cl)cc2Cl)cc1	-	0	0
CN(C)/C=N/c1c(C#N)cnn1-c1ccccc1	0	0	0
O=C(NCc1ccncc1)c1ccc(Oc2ccccc2)cc1	?	0	0
N/C(=N/OC(=O)c1ccccc1Cl)c1ncc([N+](=O)[O-])s1	11µM	0[7.34 µM]	0[7.34 µM]
COc1ccc(/C=N/NC(=O)c2nc(-c3ccccc3)n(-c3ccccc3)n2)cc1	0	0	0
CC(C)c1ccc(/C=N/NC(=O)c2cccc(Cl)c2)cc1	7.08µM	?	?
CN(C)c1ccc(/C=C/c2ccnc3c([N+](=O)[O-])cccc23)cc1	-	0	0
Cc1oc(-c2ccccc2NS(C)(=O)=O)nc1CN(C)Cc1ccc(Cl)cc1	-	0	0
NC(=O)c1sc2nc3c(c(-c4ccco4)c2c1N)CCC3	22µM	?	?
O=C(Nc1ccc(CN2CCS(=O)(=O)CC2)cc1)c1ccc(F)cc1	0	-	-
COc1ccc(OCC(=O)OCc2cc(=O)n3nc(-c4cccs4)sc3n2)cc1	-	0	0
COc1ccc(-c2cc(C(=O)Oc3ccccc3)c3cc(C)ccc3n2)cc1	-	0	0
O=c1[nH]c(=O)n(C2CC(O)C(CO)O2)cc1Br (stereo not drawn)	0	?	0
O=C(Nc1ncc(Cc2cccc(Cl)c2)s1)C1=NCCN1	0	0	0
CCc1cccc(C)c1NC(=O)Cn1nnc(-c2nc(-c3ccccc3F)no2)c1N	-	0[7.34 µM]	0[7.34 µM]
CCCCNc1ccc(C(CC(N)=O)NC(=O)Cc2cccc3ccccc23)cc1[N+](=O)[O-] (stereo not drawn)	0	0	0
CCOc1ccc(-n2c(=O)c3c4c(sc3n(CC(=O)Nc3cccc(C(F)(F)F)c3)c2=O)CCCCC4)cc1	-	0	0
CN(c1ccccc1)S(=O)(=O)c1cccc(NC(=O)CSc2nccc(=O)[nH]2)c1	0	0	0
CCN(CC)S(=O)(=O)c1ccc(N2CCOCC2)c(NC(=O)C2CC2)c1	?	0	0
CSc1nc(N)nc2c1ncn2CC(=O)Nc1ccc(C)c(C)c1	3.5µM	0	?
CCn1c2ccccc2c2cc(/C(C)=N/O)ccc21	10µM	0	0
C[C@@H](C(=O)NCC1CC1)[C@@H]1C[C@@]1(C)[C@@H](NC(=O)OCc1ccccc1)c1ccccc1	0.562µM	0	0
COc1ccc2[nH]c(C)c(CCNC(=S)Nc3cccc(C)c3)c2c1	0[8.37 µM]	?	?
SMILES	HCV inhibitor	VACV mCherry inh	Vaccinia Venus
CN1CN(c2ccccc2)C2(CCN(CCCSc3ccccc3NC(=O)/C=C/c3ccccc3)CC2)C1=O	35.5µM	?	0
COC(=O)[C@@H]1CCCN1Cc1ccc2c(c1)CN(Cc1ccc3c(c1)CCCN3C)CCO2	-	0	0
Cc1ccc(C(=O)/C=C/Nc2cccc(O)c2)cc1	0	0	0
CCc1nn2cc(C(=O)c3cc(C)ccc3O)cnc2c1-c1ccc(F)cc1	?	0	0
CO/N=C/c1ccc(Sc2ccc(C)cc2)c([N+](=O)[O-])c1	?	-	0
Cc1cc(Cl)ccc1OCC(=O)Nc1ccncc1	13µM	-	-
COc1ccc2[nH]c(C)c(CCN(Cc3cccs3)C(=S)Nc3ccc(F)cc3)c2c1	11µM	?	0
COc1ccc(C(=O)NC(C)c2nc3ccccc3n2C)cc1OC (stereo not drawn)	0	0	0
COc1cccc(C(NC(C)=O)c2nc(-c3cccnc3)cs2)c1 (stereo not drawn)	-	0	0
Cc1ccc(NC(=O)c2ccc(S(=O)(=O)N3CC(C)CC(C)C3)cc2)cc1S(=O)(=O)N1CCOCC1 (stereo not drawn)	7.9µM	-	-
CCOc1ccc(-c2cnc(NCc3cccc4ccccc34)n2CCOC)cc1	10µM	?	?
COc1cccc(C(=O)Nc2cc(NC(=O)c3cccs3)ccc2C)c1OC	10µM	-	-
CC(C)(CNC(=O)c1cnn(-c2ncc3c(n2)-c2ccccc2CC3)c1C1CC1)N1CCOCC1	-	0	0
Cc1cc(C)cc(NS(=O)(=O)c2ccc3c(c2)c(=O)n(C)c(=O)n3C)c1	6.3µM	5.6µM	5µM
COc1ccc(OC)c(/C=C/c2cc3ccccc3cn2)c1	-	?	0
O=C(CCl)Nc1cc(-c2ccccc2)nn1-c1ccccc1	14µM	-	-
CCn1cc(CN2CCCC(C(=O)c3ccc(-c4ccccc4)c(F)c3)C2)cn1 (stereo not drawn)	?	0	0
CC1C/C(=C/c2ccccn2)C(=O)/C(=C/c2ccccn2)C1 (stereo not drawn)	2.2µM	?	?
CCCNc1c(NS(=O)(=O)c2ccc(C)c(C)c2)c(=O)oc2ccccc12	0	-	-
CCOC(=O)N(O)c1ccc(C=Cc2ccccc2)cc1	3.98µM	?	?
CCCN1CNc2c(c(=O)[nH]c(=S)n2CCc2ccc(C)cc2)C1	-	0	0
Cc1ccc(NC(=O)COC(=O)c2ccccc2OCC(=O)Nc2ccc(Br)cc2)c(Br)c1	-	0	0
COC(=O)c1sc2cccc(F)c2c1S(=O)(=O)N1CCN(c2ccccc2OC)CC1	-	0	0
CCN(CC)C(=O)Cn1cc(S(=O)(=O)CC(=O)Nc2cccc(NC(C)=O)c2)c2ccccc21	-	0	0
N#Cc1c(NC(=O)CCN2C(=O)c3ccccc3C2=O)oc(-c2ccccc2)c1-c1ccccc1	0	0	0
SMILES	HCV inhibitor	VACV mCherry inh	Vaccinia Venus
CC(C#N)Sc1ncnc2sc(-c3ccccc3)cc12 (stereo not drawn)	0	0	0
C=CCN1C(=O)C2(OCCO2)c2cc(C)ccc21	0	0	0
CCOC(=O)C1=C(COC(=O)[C@@H](NC(=O)c2cccc(C)c2)C(C)C)NC(=O)NC1C (stereo partly drawn)	0	0	0
CCN1C(=O)[C@H]2[C@@H](c3ccc(Cl)cc3)N3C(=O)CN(CCOC)C(=O)[C@@]3(Cc3ccccc3)[C@H]2C1=O	0	0	0
COc1ccc(-c2c(C#Cc3ccsc3)c3cc(-c4ccc(C(N)=O)cc4)ccc3n2C)cc1	7.1µM	0	0
Fc1ccccc1OCCCCCN1CCCC1	0	0	0
O=[N+]([O-])c1cccc(-c2nc3ccc([N+](=O)[O-])cc3[nH]2)c1	14.1µM	-	-
CC(C)C(C)(C#N)NC(=O)CSc1ncnc2sc(-c3ccccc3)cc12 (stereo not drawn)	13µM	?	?
N/C(=N\OC(=O)c1cccc([N+](=O)[O-])c1)c1ccccn1	?	0	0
COCC(=O)Nc1cc(C(=O)N2CCCCC2c2nccn2C)cc2nc(-c3ccccc3)n(C)c12 (stereo not drawn)	-	0	0
O=C(O)Cn1c2ccccc2c2ccccc21	4µM	0	0
O=C(CSc1nc(=O)[nH]c2c1CCCC2)NCc1ccc(F)cc1	-	0[7.34 µM]	0[7.34 µM]
CCN1C(=C(C#N)C#N)C=Cc2cc(C)ccc21	0	0	0
CCN(C(=O)c1cc(Cl)ccc1OC)c1ccccc1C	?	-	0
CC(C)(C)c1ccc(NC(=O)COC(=O)c2ccccc2OCC(=O)Nc2ccc(Br)cc2)cc1	-	0	0
O=C(CSc1nc(=O)[nH]c2c1CCCC2)NCc1ccccc1	-	0[7.34 µM]	0[7.34 µM]
O=C(CCC1N=C2c3ccccc3N=C(SCc3ccccc3Cl)N2C1=O)NCCc1ccccc1 (stereo not drawn)	-	0	0

High-throughput results: PubChem, National Center for Advancing Translational Sciences (NCATS)
